This note sets out measurements from PubChem BioAssay.

SMILES strings stand for the structures. Active and inactive are the calls of the source. Unless noted, the rule behind the calls is not given here.

Assay [1] can be described thus: liver-stage malaria parasite load reduction – cell-based, known kinase inhibitor set, luminescence, hepatoma host viability (AID 624392).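 Note: infected cells incubated roughly two days before readout.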 The note with it: Plasmodium liver stage in hepatoma cells, luciferase luminescence, concentration not given here; liver cell % of control: measured here: host liver cell viability; parasite % of control: stronger effect = lower value.
The nature of assay [2]: altered dexamethasone sensitivity, NF-kB reporter, cell-based, luciferase, IL-1B stimulus (AID 624486).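 For percent of negative control (+Dex): 100% = mean signal of vehicle control wells on the plate.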 The note with it: IL-1B + dexamethasone, luminescence; percent of negative control (+Dex): actives lie on both sides, concentration not given here; z-score: measured here: IL-1B alone, no Dex.
The nature of assay [3]: C. elegans survival during P. aeruginosa infection – whole organism (AID 651566).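 Note: tested at 14 µM; sign flipped so higher z means a lower ratio.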 The note with it: C. elegans killed by P. aeruginosa, survival ratio.
Assay [4] in a line: pro-inflammatory signaling induction in mouse macrophages – cell-based, murine, luminescence (AID 652131). The note with it: murine macrophage pro-inflammatory reporter, stronger effect = higher value.
Assay [5] has as its target Cellular tumor antigen p53 (Homo sapiens) (UniProt P04637). The experiment in a line: GFP-p53 level modulators in HPV16+ cells – imaging, known kinase inhibitor set, EGFP/DsRed ratio (AID 1053116).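 Note: cells exposed to compounds for 24 h at 37 °C before reading.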 The settings on record: GFP-p53 stability, stronger effect = higher value; EGFP object count: measured here: GFP-p53 positive objects count.
Assay [6] in a line: inducers of IRF3 signaling, differentiated THP-1 – cell-based, PMA-stimulated THP-1, luminescence (AID 1053176). The settings on record: PMA-differentiated THP-1, IRF3 reporter luminescence; stronger effect = higher value.
Assay [7] is described as follows: MELAS cybrid and Rieske KO viability enhancers – cell-based, MELAS cybrids, Rieske KO mouse fibroblasts, CellTiter-Glo, primary screen (AID 1508586;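 active = mean z-score across replicates of 1.96 or higher in either the MELAS or the Rieske mutant cell line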;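 note: z relative to plate mean and SD of compound and empty wells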). The note with it: low glucose. In general terms: Cellular ATP, detected with luciferase, serves as a proxy for viable cell number.
Setting [8] is: MELAS cybrid survival, CellTiter-Glo 48 h, stronger effect = higher value.
[9] abbreviates: Rieske KO mouse fibroblast survival, CellTiter-Glo 72 h.

Cellular tumor antigen p53 (Homo sapiens), sequence (P04637 whole entry, looked up): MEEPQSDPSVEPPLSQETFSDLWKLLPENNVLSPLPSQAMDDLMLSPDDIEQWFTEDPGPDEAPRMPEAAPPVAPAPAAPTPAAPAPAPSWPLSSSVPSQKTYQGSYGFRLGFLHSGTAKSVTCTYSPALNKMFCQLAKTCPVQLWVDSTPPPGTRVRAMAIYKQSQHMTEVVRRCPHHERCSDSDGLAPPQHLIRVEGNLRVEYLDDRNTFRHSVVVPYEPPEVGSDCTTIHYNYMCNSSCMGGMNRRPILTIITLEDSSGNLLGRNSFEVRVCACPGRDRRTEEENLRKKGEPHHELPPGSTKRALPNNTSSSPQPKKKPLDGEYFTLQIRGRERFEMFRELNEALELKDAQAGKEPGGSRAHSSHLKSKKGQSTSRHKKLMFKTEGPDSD

As for `CCn1c(-c2nonc2N)nc2c(C#CC(C)(C)O)ncc(OC[C@@H]3CCCN3)c21`, the liver cell % of control in assay [1] was found to be 81.5%. Also, the parasite % of control in assay [1] is 41.7% (inactive). In assay [2], the percent of negative control (+Dex) is 104% (inactive). For the same compound, the z-score was -0.32 in assay [2]; -0.14 (inactive) in assay [3]; 5.3 (inactive) in assay [4]; -0.59 (inactive) in assay [7] (setting [8]); -0.205 in assay [7] (setting [9]). In assay [5], the EGFP object count worked out at 11.5. Besides, the EGFP/DsRed ratio in assay [5] was 0.291 (inactive). Besides, the fraction signal in assay [6] was 0.0025 (inactive).

Regarding `CCn1c(-c2nonc2N)nc2c(C#CC(C)(C)O)nc(OC[C@@H](N)c3ccccc3)cc21`, the liver cell % of control in assay [1] turned out to be 87.1%. Also, the parasite % of control in assay [1] was 48.7% (inactive). For the same compound, the percent of negative control (+Dex) in assay [2] was 108% (inactive). Moreover, the z-score in assay [2] is 3.72; in assay [3], 0.96 (inactive); in assay [4] it was -1.1 (inactive); in assay [7] (setting [8]) it was -0.774 (inactive); in assay [7] (setting [9]), 0.238. In assay [5], the EGFP object count stood at 19.5. For the same compound, in assay [5], the EGFP/DsRed ratio was 0.658 (inactive). In addition, in assay [6], the fraction signal was -0.0095 (inactive).

On to `COc1cc(C)c(N(C)C(=O)CN(C)C)cc1Nc1nc(Nc2cccc(F)c2C(N)=O)c2cc[nH]c2n1`, for which the liver cell % of control in assay [1] was 71.5%. Also, the parasite % of control in assay [1] was 391% (inactive). Also, the percent of negative control (+Dex) in assay [2] is 110% (inactive). Moreover, the z-score in assay [2] was 0.76; in assay [3] it was 0.1 (inactive); in assay [4] it was 0.717 (inactive); in assay [7] (setting [8]), 3.65 (active); in assay [7] (setting [9]), 1.35. Also, the EGFP object count in assay [5] stood at 5. The EGFP/DsRed ratio in assay [5] is 0.2 (inactive). Further, the fraction signal in assay [6] was -0.0115 (inactive).

In assay [1], `NC(=O)c1sc(-n2cnc3ccc(C(F)(F)F)cc32)cc1OCc1ccccc1Br` had a liver cell % of control of 104%. Further, in assay [1], the parasite % of control is 160% (inactive). For the same compound, in assay [2], the percent of negative control (+Dex) was 98.5% (inactive). For the same compound, the z-score in assay [2] is 0.57; in assay [3], -0.455 (inactive); in assay [4], -0.965 (inactive); in assay [7] (setting [8]), -0.166 (inactive); in assay [7] (setting [9]), -0.246. Besides, the EGFP object count in assay [5] was determined as 4. Besides, the EGFP/DsRed ratio in assay [5] was 0.119 (inactive). The fraction signal in assay [6] was 0.007 (inactive).

For `Cc1cc(O)cc(C)c1/C=C/c1cncc(C(=O)OC(C)(C)C)c1`, the liver cell % of control in assay [1] is 60.8%. In addition, the parasite % of control in assay [1] is 116% (inactive). Besides, the percent of negative control (+Dex) in assay [2] is 100% (inactive). Besides, the z-score in assay [2] is 0.33; in assay [3], 0.75 (inactive); in assay [4], -0.067 (inactive); in assay [7] (setting [8]), 0.119 (inactive); in assay [7] (setting [9]), -0.153. In addition, the EGFP object count in assay [5] is 34.5. Further, the EGFP/DsRed ratio in assay [5] was 0.559 (inactive). Also, the fraction signal in assay [6] was 0.0035 (inactive).

Take `NS(=O)(=O)c1cccc(NC2CC(c3ccc(F)cc3)NN2)c1` (stereo not drawn): the liver cell % of control in assay [1] came out at 86.1%. The parasite % of control in assay [1] was 117% (inactive). The percent of negative control (+Dex) in assay [2] was 92.5% (inactive). The z-score is 0.55 in assay [2]; 0.39 (inactive) in assay [3]; 4.5 (inactive) in assay [4]; 1.38 (inactive) in assay [7] (setting [8]); -0.322 in assay [7] (setting [9]). In assay [5], the EGFP object count worked out at 7.5. The EGFP/DsRed ratio in assay [5] is 0.474 (inactive). Also, the fraction signal in assay [6] is -0.0055 (inactive).

In assay [1], `NS(=O)(=O)c1cccc(-c2ccc3c(NC(=O)C4CC4)n[nH]c3c2)c1` registered a liver cell % of control of 97.5%. Further, the parasite % of control in assay [1] is 241% (inactive). In assay [2], the percent of negative control (+Dex) was 90.5% (inactive). The z-score in assay [2] was 0.225; in assay [3], -0.22 (inactive); in assay [4], -0.069 (inactive); in assay [7] (setting [8]), -0.0262 (inactive); in assay [7] (setting [9]), -0.475. Further, the EGFP object count in assay [5] was 4. The EGFP/DsRed ratio in assay [5] was 0.0329 (inactive). For the same compound, the fraction signal in assay [6] is -0.0015 (inactive).

For the compound `Fc1ccc(Nc2nccc(-c3c(-c4ccc(C(F)(F)F)cc4)nn4ncccc34)n2)cc1F`, in assay [1], the liver cell % of control came out at 121%. Also, in assay [1], the parasite % of control is 125% (inactive). The percent of negative control (+Dex) in assay [2] was 94.5% (inactive). Further, the z-score in assay [2] was 0.25; in assay [3] it was 0.135 (inactive); in assay [4], -0.216 (inactive); in assay [7] (setting [8]) it was -0.717 (inactive); in assay [7] (setting [9]), -0.174. Besides, the EGFP object count in assay [5] came to 5.5. In addition, the EGFP/DsRed ratio in assay [5] was 0.0976 (inactive). In addition, the fraction signal in assay [6] was 0.008 (inactive).

As to `CCn1c(-c2nonc2N)nc2c(C#CC(C)(C)O)nc(CN3CCCC3)cc21`, the liver cell % of control in assay [1] was 107%. For the same compound, in assay [1], the parasite % of control is 162% (inactive). Moreover, the percent of negative control (+Dex) in assay [2] is 85.5% (inactive). Besides, the z-score in assay [2] was -0.04; in assay [3], -0.175 (inactive); in assay [4], 0.541 (inactive); in assay [7] (setting [8]), -0.869 (inactive); in assay [7] (setting [9]) it was 0.697. In assay [5], the EGFP object count was found to be 4. The EGFP/DsRed ratio in assay [5] was 0.0701 (inactive). In addition, the fraction signal in assay [6] was 0.0045 (inactive).

Take `Cc1ccc(NC(=O)c2ccnc(N3CCCC3)c2)cc1-c1ccc(C(=O)NCC2CC2)cc1`: in assay [1], the liver cell % of control amounted to 90.4%. Besides, in assay [1], the parasite % of control was 91.3% (inactive). Also, the percent of negative control (+Dex) in assay [2] was 104% (inactive). Also, the z-score in assay [2] was 0.86; in assay [3], -0.79 (inactive); in assay [4], -0.27 (inactive); in assay [7] (setting [8]), -0.285 (inactive); in assay [7] (setting [9]), -0.118. Besides, the EGFP object count in assay [5] worked out at 6. The EGFP/DsRed ratio in assay [5] was 0.0951 (inactive). Moreover, the fraction signal in assay [6] is -0.0005 (inactive).

Turning to `CCn1c(-c2nonc2N)nc2ccncc21`, the liver cell % of control in assay [1] was 99.1%. Moreover, the parasite % of control in assay [1] was 98.3% (inactive). In assay [2], the percent of negative control (+Dex) was 93.5% (inactive). Besides, the z-score in assay [2] is -0.26; in assay [3] it was -0.61 (inactive); in assay [4] it was -0.193 (inactive); in assay [7] (setting [8]), -0.197 (inactive); in assay [7] (setting [9]) it was -0.472. For the same compound, the EGFP object count in assay [5] turned out to be 4. Further, the EGFP/DsRed ratio in assay [5] is 0.405 (inactive). In assay [6], the fraction signal is -0.004 (inactive).

Regarding `Cc1ccc(C(=O)NC2CC2)cc1-c1ccc2[nH]ncc2c1`, the liver cell % of control in assay [1] worked out at 103%. Besides, in assay [1], the parasite % of control was 126% (inactive). The percent of negative control (+Dex) in assay [2] is 102% (inactive). Further, the z-score in assay [2] was 0.41; in assay [3], 0.325 (inactive); in assay [4] it was -0.645 (inactive); in assay [7] (setting [8]) it was -0.239 (inactive); in assay [7] (setting [9]), -0.0886. In addition, the EGFP object count in assay [5] came to 3.5. In assay [5], the EGFP/DsRed ratio was 0.141 (inactive). The fraction signal in assay [6] was 0.0035 (inactive).

Consider `COc1c(C(N)=O)cc(-c2ccc(Cl)cc2)cc1-c1ccc(S(N)(=O)=O)cc1`, for which, in assay [1], the liver cell % of control is 100%. Further, the parasite % of control in assay [1] was 180% (inactive). The percent of negative control (+Dex) in assay [2] is 90.5% (inactive). Further, the z-score is 0.135 in assay [2]; -0.43 (inactive) in assay [3]; 0.956 (inactive) in assay [4]; 0.239 (inactive) in assay [7] (setting [8]); 0.0436 in assay [7] (setting [9]). The EGFP object count in assay [5] was 4. For the same compound, in assay [5], the EGFP/DsRed ratio was 0.128 (inactive). Moreover, the fraction signal in assay [6] is -0.003 (inactive).
